Results as given in PubChem BioAssay AID1159580 (chemical genetic matrix, 2015).
Hit rate of the full screen: of about 5,500 compounds, about 2,000 (36%) were called active. Roughly 18% stayed inconclusive and do not appear here. No stated cut-off is given here; in the data, active means normalized growth mostly below about 0.91 (no sharp cut-off); inconclusive means no clear call, values can overlap the other calls; inactive means mostly above about 0.92. Some of the results follow.

Assay: chemical genetic growth profiling, strain panel (AID 1159580);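 further: tested at 20 µM; growth read once vehicle control cultures reached saturation at 30 °C; 1 = growth at the plate median or of vehicle wells; lower values mean less growth of the strain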
Settings: S. cerevisiae deletion strains, growth OD

Measured: normalized growth

O=C1OC2(c3ccc(O)cc3Oc3cc(O)ccc32)c2ccccc21
inactive: locus YAL021C, strain ccr4, active compounds read low 1.02 | locus YAL026C, strain drs2, active compounds read low 0.997 | locus YAL030W, strain snc1, active compounds read low 1.01 | locus YBL061C, strain skt5, active compounds read low 1.01 | locus YBR009C, strain hhf1, active compounds read low 0.995 | locus YBR023C, strain chs3, active compounds read low 1.02 | locus YBR171W, strain sec66, active compounds read low 1.04 | locus YBR231C, strain swc5, active compounds read low 1 | locus YBR279W, strain paf1, active compounds read low 1.01 | locus YCL011C, strain gbp2, active compounds read low 1.02 | locus YCL016C, strain dcc1, active compounds read low 1 | locus YCL069W, strain vba3, active compounds read low 1.02 | locus YCR088W, strain abp1, active compounds read low 1.03 | locus YDL005C, strain med2, active compounds read low 1.02 | locus YDL040C, strain nat1, active compounds read low 1.01 | locus YDR001C, strain nth1, active compounds read low 1.03 | locus YDR069C, strain doa4, active compounds read low 1.01 | locus YDR137W, strain rgp1, active compounds read low 0.994 | locus YDR159W, strain sac3, active compounds read low 0.986 | locus YDR195W, strain ref2 1.03 | locus YDR297W, strain sur2, active compounds read low 1.02 | locus YDR334W, strain swr1, active compounds read low 0.989 | locus YDR335W, strain msn5, active compounds read low 1.01 | locus YDR392W, strain spt3, active compounds read low 0.976 | locus YEL003W, strain gim4, active compounds read low 1.01 | locus YEL037C, strain rad23, active compounds read low 1.01 | locus YEL061C, strain CIN8 (second series), active compounds read low 1.01 | locus YER015W, strain faa2, active compounds read low 1.01 | locus YER016W, strain bim1, active compounds read low 0.994 | locus YER111C, strain swi4, active compounds read low 1.01 | locus YER155C, strain BEM2 (second series), active compounds read low 1.02 | locus YFR010W, strain ubp6, active compounds read low 1.02 | locus YGL167C, strain pmr1, active compounds read low 1.02 | locus YGL173C, strain kem1, active compounds read low 1.01 | locus YGL227W, strain vid30, active compounds read low 1.02 | locus YGL240W, strain doc1, active compounds read low 0.973 | locus YGL253W, strain hxk2, active compounds read low 1.02 | locus YHR013C, strain ard1, active compounds read low 1.04 | locus YHR027C, strain rpn1, active compounds read low 1.01 | locus YHR030C, strain SLT2, active compounds read low 0.978 | locus YHR079C, strain IRE1, active compounds read low 0.974 | locus YHR142W, strain chs7, active compounds read low 1.04 | locus YJL092W, strain hpr5, active compounds read low 1.02 | locus YJL095W, strain BCK1 (second series), active compounds read low 1.01 | locus YJL095W, strain BCK1, active compounds read low 1.02 | locus YJL115W, strain asf1, active compounds read low 1.01 | locus YJL129C, strain trk1, active compounds read low 1.04 | locus YJL154C, strain vps35, active compounds read low 1.02 | locus YJL164C, strain tpk1, active compounds read low 1 | locus YJL166W, strain qcr8, active compounds read low 1 | locus YJR066W, strain TOR1, active compounds read low 0.938 | locus YKL160W, strain elf1, active compounds read low 1.02 | locus YKR026C, strain gcn3, active compounds read low 1.02 | locus YKR091W, strain srl3, active compounds read low 1.02 | locus YLL001W, strain dnm1, active compounds read low 0.997 | locus YLL026W, active compounds read low 0.999 | locus YLL041C, strain sdh2, active compounds read low 1.01 | locus YLR027C, strain aat2, active compounds read low 1.01 | locus YLR113W, strain HOG1, active compounds read low 0.98 | locus YLR221C, strain rsa3, active compounds read low 0.999 | locus YLR258W, strain gsy2, active compounds read low 1.01 | locus YLR262C, strain YPT6 (second series), active compounds read low 1 | locus YLR320W, strain mms22, active compounds read low 1 | locus YLR342W, strain FKS1, active compounds read low 0.992 | locus YLR357W, strain rsc2, active compounds read low 1.01 | locus YLR370C, strain arc18, active compounds read low 1.01 | locus YLR384C, strain iki3, active compounds read low 1.02 | locus YML120C, strain ndi1, active compounds read low 1.04 | locus YMR058W, strain fet3, active compounds read low 1.01 | locus YMR125W, strain sto1, active compounds read low 1.02 | locus YMR129W, active compounds read low 1.02 | locus YMR205C, strain PFK2, active compounds read low 1.02 | locus YMR231W, strain pep5, active compounds read low 1.02 | locus YNL071W, strain lat1, active compounds read low 1.01 | locus YNL183C, strain NPR1, active compounds read low 0.951 | locus YNL209W, strain ssb2, active compounds read low 1.02 | locus YNL248C, strain rpa49, active compounds read low 1 | locus YNL322C, strain KRE1 (second series), active compounds read low 0.99 | locus YNR049C, strain mso1, active compounds read low 1.02 | locus YOR001W, strain rrp6, active compounds read low 1.01 | locus YOR070C, strain gyp1, active compounds read low 1.01 | locus YOR080W, strain dia2, active compounds read low 1.02 | locus YOR083W, strain WHI5, active compounds read low 0.98 | locus YOR106W, strain vam3, active compounds read low 1.02 | locus YOR231W, strain MKK1, active compounds read low 0.971 | locus YOR265W, strain rbl2, active compounds read low 1.01 | locus YOR270C, strain vph1, active compounds read low 0.991 | locus YOR290C, strain snf2, active compounds read low 1 | locus YPL051W, strain arl3, active compounds read low 0.997 | locus YPL078C, strain atp4, active compounds read low 0.992 | locus YPL106C, strain sse1, active compounds read low 0.987 | locus YPL240C, strain hsp82, active compounds read low 1.01 | locus YPL256C, strain CLN2, active compounds read low 0.99
